The structures appear in SMILES notation. Several values for one entry are separate records, joined by “and”; a condition that tells them apart may be missing. Equal entries are not always repeated. Results filed as inconclusive are left out. Some structures have more than one record in an assay (separate samples or runs), and their calls can disagree. Values without a mark were called inactive. Activity calls are given as the source filed them. Calls follow the shape of the dose curve; as a rule, active = well fitted curve in the direction sought with a large enough effect; inconclusive = small, poorly fitted or top-dose-only effect, or another doubt; inactive = no such curve, though single readings can be large or run the other way.
% is scaled to controls: 0 for no effect and ±100 for the full control effect; potency is read from the fitted curve at half-maximal effect.

The test in a line: qHTS Assay for Identifying Gametocytocidal Compounds (AID 743244).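 As to max response: actives lower the fluorescent signal which means gametocytes are killed.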 Particulars: P. falciparum 3D7 stage III-V gametocytes, alamarBlue, 72 h; max response: active compounds read low. An excerpt:
Malaria cases and deaths have dropped 50% in 29 countries since 2000 due to the combined effects of long-lasting insecticidal bednets, indoor residual spraying, and artemisinin-based combination therapies (ACTs). This success has raised hopes for malaria eradication and consequently stimulated interest in developing new reagents that block gametocyte transmission such as novel and safe gametocytocidal drugs. However, previous drug development efforts have focused primarily on the asexual parasites that cause symptoms, but not malaria transmission. Consequently, patients can remain infectious for weeks after the clearance of asexual parasites and clinical symptoms. To be transmitted from person to person via a mosquito, the parasites must switch from asexual to sexual development and produce male and female gametocytes. Malaria gametocytes consist of five stages (I, II, III, IV and V). The late stage gametocytes (III, IV and V) are difficult to be cultured in vitro and the long lifespan of mature gametocytes allows them being transmitted from host to mosquitoes unless they are completely eliminated by gametocytocidal agents. To identify gametocytocidal compounds which are capable of killing late stage P. falciparum gametocytes, a high throughput gametocyte viability assay was employed. This assay uses oxidoreduction indicator, alamarBlue, as a general measure of metabolic activity of gametocytes. Within live cells, the nonfluorescent resazurin is reduced to resorufin, a bright red fluorescence dye. Fluorescence decreases upon treatment of gametocytocidal compounds. P. falciparum gametocyte (3D7 strain) was used in this study.
The 1536-well gametocycidal viability assay was based on the previous method of Tanaka et al. Stage III-V gametocytes were tested against three compound libraries, including 4265 compounds from NCGC pharmaceutical collection, 400 from Malaria Box library, and 550 from an internal collection of kinase inhibitors. Briefly, 2.5 ul/well incomplete medium was dispensed into each well of 1,536-well plates using the Multidrop Combi followed by 23 nl compound transferring using the NX-TR Pintool (WAKO Scientific Solutions, San Diego, CA). Then, 2.5 ul/well of gametocytes was dispensed with a seeding density of 20,000 cells/well using the Multidrop Combi. The assay plates were incubated for 72 h at 37C with 5% CO2. After addition of 5 ul/well of 2X AlamarBlue dye (Life Technologies, cat. no. DAL1100), the plates were incubated for 24 h at 37C with 5% CO2 and then were read in a fluorescence detection mode (Ex = 525 nm, Em = 598 nm) on a ViewLux plate reader (PerkinElmer).
On the technique in general: qHTS replaces the single test concentration by a dilution series.
With `O=c1cc(CN2CCOCC2)occ1OCCCCCSc1ccnc2cc(C(F)(F)F)ccc12`, the max response was 18.6%. Consider `CC[C@]1(O)C[C@@H]2CN(CCc3c([nH]c4ccccc34)[C@@](C(=O)OC)(c3cc4c(cc3OC)N(C)[C@H]3[C@@](O)(C(=O)OC)[C@H](OC(C)=O)[C@]5(CC)C=CCN6CC[C@]43[C@@H]65)C2)C1`, for which the Potency is 15.8 µM (active) and the max response is -2.09%. Regarding `COc1cc(N2CCC(N3CCN(C)CC3)CC2)ccc1Nc1ncc(Cl)c(Nc2ccccc2S(=O)(=O)C(C)C)n1`, the Potency is 4.69 µM (active).

Regarding `CC1=C(/C=C/C(C)=C/C=C/C(C)=C/C(=O)Nc2ccc(O)cc2)C(C)(C)CCC1`, the max response is -5.25% and -28.8%. As for `CC/C(=C(\c1ccccc1)c1ccc(OCCN(C)C)cc1)c1ccccc1`, the max response was 10%. As for `Cc1nc(N)sc1-c1ccnc(Nc2ccc(N3CCOCC3)cc2)n1`, the max response is -1.3%. Consider `CC(C)C(=O)Nc1ncc(-c2cc(C(F)F)nn2-c2c(Cl)cccc2Cl)s1`, for which the max response is 17%. Regarding `CS(=O)c1ccc(-c2nc(-c3ccc(F)cc3)c(-c3ccncc3)[nH]2)cc1` (stereo not given), the max response was 1.2%. Take `CCc1ccc(OCc2ccccc2C(=O)Nc2ccc3nc(C)cc(N)c3c2)cc1`: the Potency is 8.33 µM (active). Regarding `CC1(C)CCC2=C(O1)c1ccccc1C(=O)C2=O`, the Potency was 2.82 µM (active). With `COC(=O)[C@@H]1[C@H]2C[C@H]3c4[nH]c5ccccc5c4CCN3C[C@@H]2CC[C@@H]1O`, the max response was 29.3% and 18.6%. Turning to `NC(N)=Nc1nc(CSCC/C(N)=N/S(N)(=O)=O)cs1`, the max response is 5.05% and 9.64%.

As for `O=C1C(Cl)=C(NCCN2CCOCC2)C(=O)c2ncccc21`, the max response is -156%. Take `OC[C@@H](O)[C@H](O)[C@H](O)[C@@H](O)CO`: the max response is 1.74% and -2.1%. `O=c1c(-c2ccc(O)cc2)coc2cc(O)ccc12`: the max response is 16.7%. As for `CC(C)(C)COc1ccc(-n2cc(C(=O)O)cn2)cc1C#N`, the max response is 54.6%. Still for that read-out and setting: with `O=C(O)Cc1cccc2ccccc12` the figure was 19.3% and -5.56%; with `Clc1ccc(-c2nc3sccn3c2C=NOCc2ccc(Cl)c(Cl)c2)cc1`, 17.5%; with `CC(=O)O[C@]1(C(C)=O)CC[C@H]2[C@@H]3C=C(Cl)C4=CC(=O)[C@@H]5C[C@@H]5[C@]4(C)[C@H]3CC[C@@]21C`, 5.83%. With `CN(C)Cc1ccc(-c2nc3cccc4c3n2CCNC4=O)cc1`, the max response was 13%. For the compound `O=C(Nc1ccccc1-c1cn2c(CN3CCNCC3)csc2n1)c1cnc2ccccc2n1`, the Potency was 3.72 µM (active).

For `CCN(CC)C(=O)c1ccc(O)c(OC)c1`, the max response is 14.2% and 0.626% and 4.97%. Turning to `Cc1cnc(C(=O)O)c[n+]1[O-]`, the max response was 8.17% and 2.06% and -4.26%. Regarding `O=C1NC(=O)C(c2ccccc2)(c2ccccc2)N1`, the max response was -6.42% and 2.98% and 10.3%. On the same count and under the same terms, with `COc1cc(Nc2ncc(F)c(Nc3ccc4c(n3)NC(=O)C(C)(C)O4)n2)cc(OC)c1OC` the figure was 23.2%; with `CC(C)[C@H](CO)Nc1nc(Nc2ccc(C(=O)O)c(Cl)c2)c2ncn(C(C)C)c2n1`, 63.2%; with `CC(C)(C)C(=O)Oc1ccc2c(c1)nc(NC(=O)c1cccc([N+](=O)[O-])c1)n2CCCO`, 2.9%.

`O=C(Nc1cc(Cl)cc2c1[nH]c1cnccc12)c1cccnc1`: the max response was 1.52%. As to `O=C(NCCN1CCOCC1)c1ccc(Cl)cc1`, the max response is -4.13% and 9.69% and 29.4%. As to `C[C@@H](O)[C@H]1C(=O)N2C(C(=O)O)=C(S[C@@H]3CN[C@H](C(=O)N(C)C)C3)[C@H](C)[C@H]12`, the max response is 2.89%.

`CC(C(=O)O)c1ccc(-c2ccccc2)c(F)c1` (stereo not given): the max response was 6.81%.

With `COc1ccccc1N1CCN(CCCNc2cc(=O)n(C)c(=O)n2C)CC1`, the max response was 9.05% and -4.71% and 2.95%. On to `O=C1NCC2(CCN(CCc3ccccc3)CC2)O1`, for which the max response was 1.69% and 18.3%. For `O=C(O)CCc1nc(-c2ccccc2)c(-c2ccccc2)o1`, the max response was 14.6% and 5.09%. Consider `CCN(CC)CCOC(=O)c1ccc(N)cc1`, for which the max response was 17.2% and 7.74%. Same read-out and setting: with `CC(C)OC(=O)C(C)(C)Oc1ccc(C(=O)c2ccc(Cl)cc2)cc1` the figure was 7.26% and 15.7%; with `O=C(O)CCC1CCC(c2cc(F)ccc2F)(S(=O)(=O)c2ccc(Cl)cc2)CC1` (stereo not given), -21%. Consider `CCN(CC)CCNC(=O)c1ccc(N)cc1`, for which the max response was 34.9%. In the case of `CCCCC1C(=O)N(c2ccccc2)N(c2ccccc2)C1=O`, the max response is -1.91% and -0.936% and 31.1%.

For the origin of these results see PubChem BioAssay (NCATS).
